Measured values taken from the supplement of paper PMC6522484.
± gives the standard deviation of the averaged measurements.

Key:
[1] = tested on: DLD1; assay: cell viability (CellTiter-Glo) relative to plate median (fraction of plate median); higher = more viable cells; details: 5 µM; treatment time 24 h; reporter: 7TFP
Outline: (§1)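 Colorectal cancer cell lines stably carrying lentiviral TCF/Wnt firefly luciferase reporters (7TFP or TCF4/Wnt) were plated in 384-well plates and, 24 h later, given library compounds at a final 5 µM for 24 h. Firefly luciferase or CellTiterGlo luminescence was read on parallel plates with a Tecan F500 reader. Each well's signal was normalised to the plate median in webcellHTS2 (additive, without log transformation). Values are the mean of two independent replicates.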

[2] = tested on: HCT116; assay: as above; details: 5 µM; treatment time 24 h; reporter: TCF4/Wnt
Outline: as §1

[3] = tested on: SW480; assay: as above; details: 5 µM; treatment time 24 h; reporter: 7TFP
Outline: as §1

[4] = tested on: DLD1; assay: TCF/Wnt firefly luciferase reporter signal relative to plate median (fraction of plate median); higher = higher Wnt reporter signal; details: 5 µM; treatment time 24 h; reporter: 7TFP
Outline: as §1

[5] = tested on: SW480; assay: as above; details: 5 µM; treatment time 24 h; reporter: 7TFP
Outline: as §1

[6] = tested on: DLD1; assay: cell viability (CellTiter-Glo) relative to plate median (fraction of plate median); higher = more viable cells; details: 10 µM, treatment time 24 h
Outline: (§2)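 In 384-well plates, colorectal cancer lines with stable lentiviral 7TFP or TCF4/Wnt firefly luciferase reporters were seeded and, 24 h later, given kinase inhibitor library compounds at a final 10 µM for 24 h. A Tecan F500 reader measured firefly luciferase on one plate and CellTiterGlo on a parallel plate. Reported figures are two-replicate means of well signals normalised to the plate median, computed additively in webcellHTS2 without log transformation.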

[7] = tested on: HCT116; assay: as above; details: 10 µM; treatment time 24 h; reporter: TCF4/Wnt
Outline: as §2

[8] = tested on: SW480; assay: as above; details: 10 µM; treatment time 24 h; reporter: 7TFP
Outline: as §2

[9] = tested on: DLD1; assay: TCF/Wnt firefly luciferase reporter signal relative to plate median (fraction of plate median); higher = higher Wnt reporter signal; details: 10 µM, treatment time 24 h
Outline: as §2

[10] = tested on: HCT116; assay: as above; details: 10 µM; treatment time 24 h; reporter: TCF4/Wnt
Outline: as §2

[11] = tested on: SW480; assay: as above; details: 10 µM; treatment time 24 h; reporter: 7TFP
Outline: as §2

How did the cell viability [1] turn out when CNC(Cc1c[nH]c2ccccc12)C(=O)O (stereo unspecified) was run?
The cell viability was 1.06 ± 0.11.

And the cell viability [2]?
The cell viability was 0.975 ± 0.0057.

What about the cell viability [3] of the same molecule?
The cell viability was 1 ± 0.011.

And the “TCF/Wnt firefly luciferase reporter signal” value [4]?
The value was 1.03 ± 0.13.

What about the “TCF/Wnt firefly luciferase reporter signal” value [5] of the same molecule?
The value was 0.98 ± 0.13.

Which cell viability [1] does the source give for C[C@]12CC[C@H](Cl)C[C@@H]1CC[C@@H]1[C@@H]2CC[C@]2(C)C(=O)CC[C@@H]12 [3beta-CHLOROANDROSTANONE] here?
The cell viability was 1.08 ± 0.05.

And the cell viability [2]?
The cell viability was 0.981 ± 0.041.

What about the cell viability [3] of the same molecule?
Its cell viability is 1.06 ± 0.071.

And the “TCF/Wnt firefly luciferase reporter signal” value [4]?
The value was 1.07 ± 0.13.

What about the “TCF/Wnt firefly luciferase reporter signal” value [5] of the same molecule?
Its value is 1.115 ± 0.0071.

Which cell viability [1] does the source give for Cc1cc2c(C(C)C)c(O)c(O)c(C=O)c2c(O)c1-c1c(C)cc2c(C(C)C)c(O)c(O)c(C=O)c2c1O here?
Its cell viability is 0.974 ± 0.037.

What about the cell viability [2] of the same molecule?
Its cell viability is 0.969 ± 0.044.

What about the cell viability [3] of the same molecule?
Its cell viability is 0.976 ± 0.03.

And the “TCF/Wnt firefly luciferase reporter signal” value [4]?
The value was 0.966 ± 0.048.

And the “TCF/Wnt firefly luciferase reporter signal” value [5]?
Its value is 1.04 ± 0.11.

What does the source list for CC(=O)CC1CCCCN1 (stereo unspecified)?
cell viability [1]: 0.961 ± 0.055; cell viability [2]: 1.03 ± 0.043; cell viability [3]: 0.993 ± 0.0099; TCF/Wnt firefly luciferase reporter signal [4]: 0.92 ± 0.09; TCF/Wnt firefly luciferase reporter signal [5]: 0.977 ± 0.018

For CN[C@@H]1C[C@H]2O[C@@](C)([C@@H]1OC)n1c3ccccc3c3c4c(c5c6ccccc6n2c5c31)C(=O)NC4 [Staurosporine], which cell viability ([6]; reporter: 7TFP) is on record?
The cell viability was 0.617 ± 0.047.

And the cell viability ([6]; reporter: TCF4/Wnt)?
The cell viability was 0.701 ± 0.067.

What about the cell viability [7] of the same molecule?
Its cell viability is 0.23 ± 0.13.

And the cell viability [8]?
Its cell viability is 0.68 ± 0.25.

What about the cell viability [1] of the same molecule?
The cell viability was 0.837 ± 0.027.

And the cell viability [2]?
The cell viability was 0.712 ± 0.0099.

And the cell viability [3]?
The cell viability was 1.14 ± 0.035.

What about the “TCF/Wnt firefly luciferase reporter signal” value [4] of the same molecule?
The value was 0.583 ± 0.023.

And the “TCF/Wnt firefly luciferase reporter signal” value [5]?
Its value is 0.965 ± 0.045.

And the “TCF/Wnt firefly luciferase reporter signal” value ([9]; reporter: 7TFP)?
The value was 0.204 ± 0.069.

And the “TCF/Wnt firefly luciferase reporter signal” value ([9]; reporter: TCF4/Wnt)?
Its value is 0.2 ± 0.04.

What about the “TCF/Wnt firefly luciferase reporter signal” value [10] of the same molecule?
The value was 0.103 ± 0.0065.

What about the “TCF/Wnt firefly luciferase reporter signal” value [11] of the same molecule?
Its value is 0.346 ± 0.19.

Which cell viability [1] does the source give for Oc1ccc(Cl)cc1Cc1cc(Cl)ccc1O here?
The cell viability was 0.881 ± 0.12.

What about the cell viability [2] of the same molecule?
Its cell viability is 0.868 ± 0.0092.

What about the cell viability [3] of the same molecule?
The cell viability was 1.03 ± 0.035.

And the “TCF/Wnt firefly luciferase reporter signal” value [4]?
Its value is 0.883 ± 0.17.

What about the “TCF/Wnt firefly luciferase reporter signal” value [5] of the same molecule?
The value was 0.953 ± 0.081.

What does the source list for C[C@@H]1CC[C@H]2[C@@H](C)C(=O)O[C@@H]3O[C@@]4(C)CC[C@@H]1[C@]32OO4?
cell viability [1]: 1.04; cell viability [2]: 1.09 ± 0.14; cell viability [3]: 1.145 ± 0.0071; TCF/Wnt firefly luciferase reporter signal [4]: 1 ± 0.023; TCF/Wnt firefly luciferase reporter signal [5]: 0.984 ± 0.066

Which results are given for O=P1(NCCCl)OCCCN1CCCl (stereo unspecified)?
cell viability [1]: 1.03 ± 0.079; cell viability [2]: 0.996 ± 0.021; cell viability [3]: 0.973 ± 0.053; TCF/Wnt firefly luciferase reporter signal [4]: 0.999 ± 0.28; TCF/Wnt firefly luciferase reporter signal [5]: 0.97 ± 0.086

What does the source list for O=c1[nH]c2ccc(Cl)cc2c(N[C@@H]2CN3CCC2CC3)c1-c1nc2ccccc2[nH]1?
cell viability ([6]; reporter: 7TFP): 1.004 ± 0.0092; cell viability ([6]; reporter: TCF4/Wnt): 1.06 ± 0.05; cell viability [7]: 0.521 ± 0.25; cell viability [8]: 0.992 ± 0.025; TCF/Wnt firefly luciferase reporter signal ([9]; reporter: 7TFP): 2.27 ± 0.078; TCF/Wnt firefly luciferase reporter signal ([9]; reporter: TCF4/Wnt): 2.27 ± 0.18; TCF/Wnt firefly luciferase reporter signal [10]: 0.439 ± 0.17; TCF/Wnt firefly luciferase reporter signal [11]: 1.8 ± 0.099

Which cell viability [1] does the source give for COc1cc2c(cc1OC)[C@@H]1C(=O)c3ccc(OC)c(CC=C(C)C)c3O[C@@H]1CO2 here?
The cell viability was 0.943 ± 0.11.

And the cell viability [2]?
The cell viability was 0.849 ± 0.042.

And the cell viability [3]?
Its cell viability is 0.992 ± 0.011.

And the “TCF/Wnt firefly luciferase reporter signal” value [4]?
The value was 0.848 ± 0.069.

What about the “TCF/Wnt firefly luciferase reporter signal” value [5] of the same molecule?
Its value is 0.947 ± 0.13.

With CC1=C2C(=CO[C@H](C)[C@H]2C)C(O)=C(C(=O)O)C1=O as the molecule, how does the cell viability [1] read?
The cell viability was 0.939 ± 0.076.

What about the cell viability [2] of the same molecule?
Its cell viability is 1 ± 0.022.

What about the cell viability [3] of the same molecule?
Its cell viability is 0.923 ± 0.027.

And the “TCF/Wnt firefly luciferase reporter signal” value [4]?
Its value is 0.861 ± 0.13.

What about the “TCF/Wnt firefly luciferase reporter signal” value [5] of the same molecule?
Its value is 0.9055 ± 0.0035.

Which cell viability [1] does the source give for COc1c2c(cc3c1OCO3)CC[N+](C)=C2 here?
Its cell viability is 0.978 ± 0.046.

What about the cell viability [2] of the same molecule?
Its cell viability is 0.945 ± 0.072.

What about the cell viability [3] of the same molecule?
The cell viability was 0.991 ± 0.07.

What about the “TCF/Wnt firefly luciferase reporter signal” value [4] of the same molecule?
Its value is 1 ± 0.036.

What about the “TCF/Wnt firefly luciferase reporter signal” value [5] of the same molecule?
Its value is 1.075 ± 0.0071.
